Measured values reported in PubChem BioAssay (Tox21).
Records with an inconclusive call do not appear. Activity calls are given as the source filed them. Calls follow the shape of the dose curve; as a rule, active = well fitted curve in the direction sought with a large enough effect in the repeat runs; inconclusive = weak or mixed curves; inactive = no such curve, though single readings can be large; an effect the other way counts as inactive or inconclusive.

What was measured:
[1] = A CellTox Green Cytotoxicity Assay to monitor cytotoxicity in HEK293 cells - 40 hour (AID 1224871); also: nearly all actives have a fitted effect of over 45% in size
Procedure, shortened: (§1)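 Fluorescence intensity, read at 0, 8, 16, 24, 32 and 40 h of compound treatment, reflected dye binding to DNA of dead HEK293 cells; compounds (23 nL, DMSO) were added 5 h after plating cells with reagent.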

[2] = qHTS RealTime-Glo MT Cell Viability Assay in HEK293 cells - 16 hour (AID 1224872); also: top concentration of the series differs between compounds; nearly all actives have a fitted effect of over 50% in size
Procedure, shortened: (§2)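 HEK293 cells seeded with NanoLuc/prosubstrate reagent, rested 5 h at 37 C, then dosed and kept at 37 C up to 40 h. Nonlytic real-time luminescence from viable cells read at 0, 8, 16, 24, 32 and 40 h.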

[3] = qHTS RealTime-Glo MT Cell Viability Assay in HepG2 cells - 8 hour (AID 1224873); also: nearly all actives have a fitted effect of over 55% in size
Procedure, shortened: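 HepG2 cells mixed with RealTime-Glo MT reagents (NanoLuc plus cell-permeant prosubstrate) were seeded at 600 cells/well, incubated 5 h at 37 C/5% CO2, then pinned with compounds in DMSO; nonlytic luminescence tracked viability during 40 h treatment.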

[4] = A CellTox Green Cytotoxicity Assay to monitor cytotoxicity in HEK293 cells - 24 hour (AID 1224875); also: series mostly up to about 77 µM; nearly all actives have a fitted effect of over 45% in size
Procedure, shortened: as §1

[5] = A CellTox Green Cytotoxicity Assay to monitor cytotoxicity in HepG2 cells - 16 hour (AID 1224876); also: nearly all actives have a fitted effect of over 45% in size
Procedure, shortened: (§3)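 Using 1536-well format, dye-containing HepG2 suspension was seeded, allowed 5 h at 37 C/5% CO2, dosed by pintool with compounds, positive and negative controls, and imaged for fluorescence across 40 h.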

[6] = qHTS RealTime-Glo MT Cell Viability Assay in HepG2 cells - 32 hour (AID 1224877); also: nearly all actives have a fitted effect of over 55% in size
Procedure, shortened: (§4)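 HepG2 cells (600/well) were dispensed with RealTime-Glo reagents, incubated 5 h at 37 °C, then treated with compounds in DMSO for up to 40 h. Nonlytic NanoLuc luminescence reflecting viable cells was read at each stated time point.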

[7] = A CellTox Green Cytotoxicity Assay to monitor cytotoxicity in HepG2 cells - 24 hour (AID 1224878); also: nearly all actives have a fitted effect of over 45% in size
Procedure, shortened: as §3

[8] = A CellTox Green Cytotoxicity Assay to monitor cytotoxicity in HepG2 cells - 40 hour (AID 1224879); also: nearly all actives have a fitted effect of over 40% in size
Procedure, shortened: as §3

[9] = qHTS RealTime-Glo MT Cell Viability Assay in HEK293 cells - 0 hour (AID 1224880)
Procedure, shortened: (§5)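 Viable HEK293 cells reduce a cell-permeant prosubstrate; the product diffuses out and is consumed by NanoLuc in the medium to give light. Compounds went in after a 5 h incubation and plates were read over the treatment course.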

[10] = A CellTox Green Cytotoxicity Assay to monitor cytotoxicity in HEK293 cells - 32 hour (AID 1224881); also: nearly all actives have a fitted effect of over 40% in size
Procedure, shortened: as §1

[11] = A CellTox Green Cytotoxicity Assay to monitor cytotoxicity in HepG2 cells - 0 hour (AID 1224882); also: nearly all actives have a fitted effect of over 35% in size
Procedure, shortened: as §3

[12] = A CellTox Green Cytotoxicity Assay to monitor cytotoxicity in HepG2 cells - 32 hour (AID 1224883); also: nearly all actives have a fitted effect of over 50% in size
Procedure, shortened: as §3

[13] = A CellTox Green Cytotoxicity Assay to monitor cytotoxicity in HEK293 cells - 8 hour (AID 1224884); also: nearly all actives have a fitted effect of over 35% in size
Procedure, shortened: as §1

[14] = qHTS RealTime-Glo MT Cell Viability Assay in HepG2 cells - 16 hour (AID 1224885); also: nearly all actives have a fitted effect of over 50% in size
Procedure, shortened: as §4

[15] = qHTS RealTime-Glo MT Cell Viability Assay in HEK293 cells - 8 hour (AID 1224887); also: top concentration of the series differs between compounds; nearly all actives have a fitted effect of over 50% in size
Procedure, shortened: as §5

[16] = A CellTox Green Cytotoxicity Assay to monitor cytotoxicity in HEK293 cells - 16 hour (AID 1224888); also: nearly all actives have a fitted effect of over 35% in size
Procedure, shortened: as §1

[17] = A CellTox Green Cytotoxicity Assay to monitor cytotoxicity in HepG2 cells - 8 hour (AID 1224890); also: nearly all actives have a fitted effect of over 45% in size
Procedure, shortened: as §3

[18] = qHTS RealTime-Glo MT Cell Viability Assay in HEK293 cells - 40 hour (AID 1224874); conditions: RealTime-Glo luminescence; max response: active compounds read low; also: nearly all actives have a fitted effect of over 50% in size
Procedure, shortened: as §5

[19] = qHTS RealTime-Glo MT Cell Viability Assay in HEK293 cells - 24 hour (AID 1224886)
Procedure, shortened: as §2

[20] = qHTS RealTime-Glo MT Cell Viability Assay in HepG2 cells - 0 hour (AID 1224889); also: nearly all actives have a fitted effect of over 50% in size
Procedure, shortened: as §4
% is scaled to controls: 0 for no effect and ±100 for the full control effect.

CC(=O)[C@H]1[C@H](C#N)C[C@H]2[C@@H]3CC=C4C[C@@H](O)CC[C@]4(C)[C@H]3CC[C@@]21C
inactive: Potency [1] | Potency [2] | Potency [3] | Potency [4] | Potency [5] | Potency [6] | Potency [7] | Potency [8] | Potency [9] | Potency [10] | Potency [11] | Potency [12] | Potency [13] | Potency [14] | Potency [15] | Potency [16] | Potency [17]

C/C=C/C=C/C=O
inactive: Potency [1] | Potency [2] | Potency [3] | max response [18] 10.8% | Potency [5] | Potency [6] | Potency [7] | Potency [8] | Potency [9] | Potency [10] | Potency [11] | Potency [12] | Potency [13] | Potency [14] | Potency [19] | Potency [15] | Potency [16] | Potency [20] | Potency [17]

O=C=Nc1ccc(Cl)c(Cl)c1
inactive: Potency [1] | Potency [2] | Potency [3] | max response [18] -3.97% | Potency [5] | Potency [6] | Potency [7] | Potency [8] | Potency [9] | Potency [10] | Potency [11] | Potency [12] | Potency [13] | Potency [14] | Potency [19] | Potency [15] | Potency [16] | Potency [20]

C1C[C@@H]2[C@H]3CC[C@H](C3)[C@@H]2C1
inactive: Potency [1] | Potency [2] | Potency [3] | max response [18] -10.1% | Potency [5] | Potency [6] | Potency [7] | Potency [8] | Potency [9] | Potency [10] | Potency [12] | Potency [13] | Potency [14] | Potency [19] | Potency [15] | Potency [16] | Potency [20]

C=C1CCC2CC1C2(C)C (stereo not given)
inactive: Potency [1] | Potency [2] | Potency [3] | max response [18] 0.0757% | Potency [5] | Potency [6] | Potency [7] | Potency [8] | Potency [9] | Potency [10] | Potency [12] | Potency [13] | Potency [19] | Potency [15] | Potency [16] | Potency [20] | Potency [17]

CCCCCCNC(=O)n1cc(F)c(=O)[nH]c1=O
inactive: Potency [1] | Potency [2] | Potency [3] | max response [18] -6.08% | Potency [4] | Potency [5] | Potency [6] | Potency [7] | Potency [9] | Potency [10] | Potency [11] | Potency [12] | Potency [13] | Potency [19] | Potency [15] | Potency [16]

CCC(OCCCOC)OC(C)=O (stereo not given)
inactive: Potency [1] | Potency [2] | Potency [3] | max response [18] 3.03% | Potency [5] | Potency [6] | Potency [7] | Potency [8] | Potency [9] | Potency [11] | Potency [12] | Potency [13] | Potency [14] | Potency [19] | Potency [15] | Potency [16] | Potency [20] | Potency [17]

C=C(C)[C@@H]1CCC2=CCC[C@@H](C)[C@]2(C)C1
inactive: Potency [1] | Potency [2] | Potency [3] | max response [18] 0.724% | Potency [4] | Potency [6] | Potency [10] | Potency [11] | Potency [13] | Potency [19] | Potency [15] | Potency [16] | Potency [17]
